# Assay results reported in the supplement of paper PMC3334620.
# Whole data set: some 33,000 sequences, median “E-score (-0.5 to 0.5)” near -0.013, cut for the highest 2% near 0.3. The full list was thinned out, with the highest values kept by preference.
# Target: T1, Msn1 (UniProt P22148)
# T1 sequence: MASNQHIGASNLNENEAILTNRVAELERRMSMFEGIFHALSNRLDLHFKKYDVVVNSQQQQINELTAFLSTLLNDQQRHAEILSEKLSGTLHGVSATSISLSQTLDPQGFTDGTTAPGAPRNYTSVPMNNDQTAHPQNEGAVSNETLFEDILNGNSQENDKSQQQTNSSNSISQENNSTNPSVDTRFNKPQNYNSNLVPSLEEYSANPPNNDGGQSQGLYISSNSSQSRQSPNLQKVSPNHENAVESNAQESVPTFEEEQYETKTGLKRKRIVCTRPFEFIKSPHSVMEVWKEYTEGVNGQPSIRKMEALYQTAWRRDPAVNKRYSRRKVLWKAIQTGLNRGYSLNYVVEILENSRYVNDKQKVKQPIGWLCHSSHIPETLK
# Assay: PBM E-score (8-mer binding enrichment) (E-score (-0.5 to 0.5)); higher = stronger / more preferred TF binding
# Conditions: protein concentration: 200 nM; construct: GST-full length
# How it was run: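 Each ungapped eight-base word and its reverse complement, pooled, received an E-score from the Universal PBM Analysis Suite. Underlying scans, normalised with masliner, recorded fluorescent anti-GST bound to GST-tagged yeast transcription factors. These were applied at about 100-200 nM to universal all-10-mer Agilent arrays double-stranded by primer extension.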
row,Sequence,PBM E-score
1,AGGACTTA,0.36
2,CAATTGAG,-0.0282
3,AAAATGCT,0.0679
4,ACCGATGC,-0.136
5,GCACCGAA,0.0642
6,CCTAGCTC,-0.148
7,CGGTGTCA,0.0418
8,GCATGGGC,-0.183
9,CGTAAGTA,0.0282
10,GACCCCCA,-0.377
11,ACGGTCGG,-0.0232
12,ATAATGTG,-0.0687
13,GGAGCTCA,-0.0253
14,CCACGACA,0.179
15,ATATCACG,-0.0452
16,AAGCGCTC,-0.0777
17,ACGTGTCC,0.455
18,ATGTAAAG,-0.0428
19,CAGACAAA,0.451
20,ATGTACGA,0.215
21,CCTAACGC,-0.129
22,CAATTGTC,0.445
23,ACGAGGCG,0.0795
24,GTAAGCTA,0.0896
25,ACGCAAGA,0.0419

row,Sequence,PBM E-score
1,ATCACCTA,0.0704
2,GGACAAGA,0.458
3,ATGTACAG,0.185
4,GCGGACAA,0.44
5,ATGACATG,0.361
6,CGATGACA,0.314
7,AGGACATG,0.484
8,GATGGAAA,-0.126
9,GTGAGGCA,-0.0279
10,GCTCTGCC,-0.281
11,ATAGACAC,0.245
12,AAACGAGC,-0.0279
13,ATTAAAAA,0.327
14,TAGACTAA,-0.0893
15,ACCAGAGC,-0.124
16,AAGTGTCG,0.126
17,CCATGAAG,0.0685
18,AGTGGGGA,-0.185
19,AAACAAAT,0.199
20,CTATGACC,-0.0237
21,ATAACAAT,0.00977
22,GTAAGACA,0.305
23,CTAGGACC,-0.0875
24,CCCTTGTC,0.204
25,ACGAAGCT,-0.0736

row,Sequence,PBM E-score
1,CGAGGTAG,-0.251
2,CATGGAGA,-0.00044
3,CAACAAAA,0.0735
4,GACATTAC,0.442
5,CATAGATA,0.126
6,GAAATACC,-0.0126
7,AATACTCT,0.0619
8,AACATGGA,0.159
9,TCATGTCA,0.252
10,AATTTGTG,0.186
11,CGCGGGCC,-0.105
12,GTGACAGA,0.161
13,ACCTAAGG,-0.14
14,ATGTGACA,0.305
15,AGCGCATA,0.034
16,ATGGACCA,0.114
17,GAGGACTA,0.0516
18,AGACAACA,0.248
19,GGGACAGA,0.262
20,ACGACATA,0.319
21,TGGGACCA,-0.117
22,GGGACTGA,-0.182
23,TCATTTAA,0.132
24,ACCTCCTG,-0.169
25,AGACACAT,0.197

row,Sequence,PBM E-score
1,CACCAGAC,0.00954
2,AGGGGACA,0.386
3,CGGACGAG,0.0588
4,AATTGTCC,0.488
5,ATCCTAGC,-0.118
6,ACCCGTTA,0.00896
7,CATGTCAC,0.291
8,AAATGTTA,0.165
9,AACATCCC,0.0693
10,AGCGTGTC,0.0384
11,CCCTGCCG,-0.254
12,AAGATGTC,0.252
13,CTAGCCAA,0.00535
14,TGTCATAA,0.397
15,AGTGTCTA,0.188
16,AGGGAGGG,-0.283
17,CAGAAAGC,-0.0396
18,CCAATTCC,0.0443
19,TCCTTAGA,0.117
20,GACGCCAA,-0.157
21,ACCCGGTA,0.0382
22,CGATACCG,-0.0866
23,ACAAATCA,0.266
24,AAACTGCT,-0.222
25,CACAAACC,-0.135

row,Sequence,PBM E-score
1,GGTGTCTA,0.0447
2,CCGGCTAG,-0.141
3,GAACTGAA,-0.00121
4,CTTGTACC,0.286
5,CACCCCGC,-0.0608
6,CAGAACAC,-0.0663
7,AATGGCTA,-0.0496
8,CAAGATGG,-0.0978
9,ATCCAGGA,-0.015
10,AACAAATC,0.0327
11,GCCATTGA,0.00063
12,AACCTACA,0.0149
13,ATAGCGGG,-0.192
14,AAGTCCGG,0.22
15,GTGACAAA,0.423
16,TCCATCCA,-0.00245
17,AGACAATC,0.359
18,CCCTGCTC,-0.172
19,GATGTCTA,0.239
20,TCGTGACA,0.314
21,GCGGACCA,0.0483
22,CGGCTCTA,-0.00727
23,ACAAATAA,0.307
24,CCAAAATC,0.0937
25,GTGACAAC,0.139

row,Sequence,PBM E-score
1,GTACATAA,0.306
2,GCCAAGCA,-0.199
3,AGTGGACG,0.212
4,AGAAGCGG,-0.101
5,AATCGAGT,-0.0102
6,TGTCCAAA,0.473
7,GTGTCACA,0.261
8,AGGGTCGC,-0.229
9,AGGGACGA,0.261
10,AATGTCGC,0.398
11,ATTTAATG,0.202
12,AAAAGTAC,0.366
13,CCGCCAGG,-0.117
14,CTCGCCCC,-0.302
15,TTCCTAAA,0.0739
16,AAAAATGT,0.335
17,GATGACAA,0.336
18,TGCAGACA,0.33
19,AGCACATC,-0.0251
20,AATTGTGC,0.0159
21,GTCTTGGA,0.0469
22,TGCACACA,0.0221
23,ATTTGTCG,0.451
24,ATTTATAC,0.176
25,CCTTAATC,-0.105

row,Sequence,PBM E-score
1,CATTTGCC,-0.00883
2,GCCTTTGA,0.0544
3,ACTGGTTC,-0.0366
4,CTGGTCCC,-0.218
5,AAACCGCT,-0.0604
6,CTTGGAGA,-0.00816
7,TCTGACAA,0.198
8,TAGGAACA,0.0697
9,ACTCTCCA,-0.0814
10,AGGAAACT,0.025
11,AGGCAAAA,0.163
12,CGGGGACA,0.396
13,AAGTCCTA,0.409
14,AACTTGAT,0.321
15,CATTGGGG,-0.125
16,AATATGTA,0.335
17,TCAGGACA,0.461
18,TATGAGAA,0.0684
19,AGGGGGCC,-0.412
20,ACGGACCA,0.0706
21,GTTGTTAA,0.334
22,CAGTACAA,0.262
23,GCTTTTCC,-0.0951
24,ATAAATTG,0.225
25,GCTGTGCC,0.00582
